# Source: PubChem BioAssay (NCI)
# About 83,000 compounds went through this panel and 20% of them were active in at least one assay; those are over-represented in the sample as a whole.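 Percent growth is the endpoint: 0 to 100 indicates growth inhibition (40 means 60% inhibition), 0 means no net growth, and negative values indicate cell death.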 Unmarked numbers belong to inactive results. Activity calls are given as the source filed them. Rule for the calls: active = growth percent below 10; inactive = the rest.
# Columns and labels:
# Test in all cases: NCI-60 one-dose screen, 48 h (100 = growth as untreated, 0 = no growth, -100 = all killed)
# Details in all cases: 10 µM unless noted
# SR leukemia = tested on: SR leukemia
# RPMI-8226 leukemia = tested on: RPMI-8226 leukemia
# OVCAR-8 ovarian = tested on: OVCAR-8 ovarian
# OVCAR-5 ovarian = tested on: OVCAR-5 ovarian
# OVCAR-4 ovarian = tested on: OVCAR-4 ovarian
# SK-OV-3 ovarian = tested on: SK-OV-3 ovarian
# IGROV1 ovarian = tested on: IGROV1 ovarian
# OVCAR-3 ovarian = tested on: OVCAR-3 ovarian
# HS 578T breast = tested on: HS 578T breast
# NCI/ADR-RES ovarian = tested on: NCI/ADR-RES ovarian
# T-47D breast = tested on: T-47D breast
# BT-549 breast = tested on: BT-549 breast
# MDA-MB-435 melanoma = tested on: MDA-MB-435 melanoma
# SW-620 colon = tested on: SW-620 colon
# MCF7 breast = tested on: MCF7 breast
# HCT-116 colon = tested on: HCT-116 colon
# HCC-2998 colon = tested on: HCC-2998 colon
# KM12 colon = tested on: KM12 colon
SMILES,growth (SR leukemia),growth (RPMI-8226 leukemia),growth (OVCAR-8 ovarian),growth (OVCAR-5 ovarian),growth (OVCAR-4 ovarian),growth (SK-OV-3 ovarian),growth (IGROV1 ovarian),growth (OVCAR-3 ovarian),growth (HS 578T breast),growth (NCI/ADR-RES ovarian),growth (T-47D breast),growth (BT-549 breast),growth (MDA-MB-435 melanoma),growth (SW-620 colon),growth (MCF7 breast),growth (HCT-116 colon),growth (HCC-2998 colon),growth (KM12 colon)
CNC1CCc2c(sc(NC(=O)c3ccc(C(C)(C)C)cc3)c2C(N)=O)C1 (stereo unspecified),2.87% (active),-5.86% (active),74.6%,67%,81.4%,90.6%,65.8%,61.3%,57.3%,78.2%,53.6%,74.7%,45.2%,-53.5% (active),-34.2% (active),3.12% (active),28.6%,10%
C=CCn1c(SCC(=O)Nc2ccc(C(=O)/C=C/c3cc(OC)c(OC)c(OC)c3)cc2)nnc1-c1c[nH]c2ccccc12,1.35% (active),-35.2% (active),37.8%,32.1%,59.4%,75.3%,-26% (active),6.15% (active),38.8%,88.9%,49%,47.2%,5.25% (active),-0.994% (active),-30.8% (active),-66.1% (active),-28% (active),30.4%
Brc1ccccc1/C=N/Nc1nc(N/N=C/c2ccccc2Br)nc(N2CCOCC2)n1,63.9%,65%,96.6%,111%,96.2%,114%,89.7%,85.2%,114%,91.5%,79%,107%,97.7%,96.7%,85.2%,97.5%,70.9%,89.1%
CC(=O)N(C)C1CCc2c(sc(NC(=O)c3ccc(C(C)(C)C)cc3)c2C(N)=O)C1 (stereo unspecified),9.43% (active),81.2%,73.8%,78.9%,41.7%,108%,100%,83.7%,38.9%,79.6%,74%,88.2%,83.7%,58.2%,59.8%,65.1%,108%,64.9%
Cc1c(Cl)cccc1S(=O)(=O)Nc1ccc2c(c1)C(=O)N(C1CCC(=O)NC1=O)C2=O (stereo unspecified),97.1%,84.5%,47.8%,97.3%,69.1%,106%,64.1%,105%,67.3%,73.3%,44%,63.9%,96.2%,44.8%,88.2%,107%,67.9%,92.2%
CCn1c(SCC(=O)Nc2cccc(C(=O)/C=C/c3ccccc3Cl)c2)nc2ccccc2c1=O,52.2%,6.75% (active),98.9%,97.7%,86%,106%,65.7%,69.1%,92.2%,93.4%,81.3%,105%,98.6%,72.8%,17.1%,-26.3% (active),91%,85.3%
CS(=O)(=O)Nc1cc(-c2ccc3ncc(C#N)c(NCc4cccc(F)c4)c3c2)cnc1Cl,2.9% (active),-24.2% (active),7.95% (active),16.4%,11.3%,-18.2% (active),-42.5% (active),2.49% (active),-24.8% (active),23.4%,0.599% (active),-17.4% (active),5.21% (active),6.55% (active),0.85% (active),4.35% (active),-25.1% (active),6.28% (active)
C#CCOC(=O)[C@@H]1CCCN1CC#C,95.5%,71%,90.4%,103%,91.9%,97.6%,67.3%,87.3%,74.8%,85.7%,92.6%,95.2%,90.9%,96.7%,74.9%,81.6%,96.7%,91.5%
COc1ccc(-c2nc3cccc(O)c3c(=O)n2Cc2ccccc2)cc1COc1ccc(NC(C)=O)cc1,27.5% [3 µM],44.5% [3 µM],49.3% [3 µM],64.2% [3 µM],83% [3 µM],67.2% [3 µM],41.6% [3 µM],66.9% [3 µM],63.8% [3 µM],51.1% [3 µM],76.5% [3 µM],55.4% [3 µM],59.7% [3 µM],27.9% [3 µM],37.1% [3 µM],22.1% [3 µM],67.8% [3 µM],39.8% [3 µM]
O=C(NCCN1CCCC1)c1ccc(-c2nc3ccc4[nH]ncc4c3c3c2CCCC3)cc1,-24.4% (active),-15% (active),10.9%,23.5%,16%,0.026% (active),1.22% (active),1.47% (active),-1.99% (active),93.2%,23%,-33.4% (active),12.3%,1.5% (active),-9.45% (active),1.82% (active),-1.05% (active),1.12% (active)
COc1ccc(C(=O)c2c(N)c(C#N)cn2-c2ccccc2OC)cc1,16.1%,35.9%,55.9%,76.7%,63.3%,45.6%,33.1%,14.6%,13%,13.5%,32.1%,64.5%,-27.8% (active),20.3%,13.9%,22.2%,48%,27.5%
C=CCn1c(SCC(=O)Nc2ccc(C(=O)/C=C/c3ccc(C)cc3)cc2)nnc1-c1c[nH]c2ccccc12,71.7%,34.9%,90.9%,99.6%,81.3%,105%,78.4%,99.4%,96.9%,98.4%,70%,107%,96.7%,96.9%,20.2%,-2.08% (active),102%,96.6%
CNC(=O)c1cc(-c2ccc(NS(=O)(=O)c3ccc(C)cc3)cc2)nc2cccnc12,113%,110%,99.5%,117%,99.5%,107%,97.4%,111%,104%,100%,98%,110%,109%,107%,72.9%,111%,108%,101%
O=C(Nc1nc2ccc([N+](=O)[O-])cc2s1)Nc1ccccc1Br,23.2%,6.15% (active),51.4%,84.4%,12.2%,63.6%,47.3%,25.9%,47.1%,52.1%,33.8%,71.7%,38.2%,39.2%,24.8%,18.1%,37.8%,15.1%
COc1ccc(-c2nc(C(Cl)Cl)nc3cc(-c4ccccc4)nn23)cc1,4.09% (active),14.9%,-34.3% (active),-12.9% (active),-15.3% (active),-29.7% (active),2.02% (active),-33.9% (active),-6.94% (active),9.82% (active),45.8%,38.4%,-30.3% (active),-23.9% (active),29.3%,1.5% (active),-37.8% (active),-2.28% (active)
O=C(CCn1c[n+](CC(=O)c2ccc(F)cc2)c2ccccc21)Nc1cccc2cccnc12,79.5%,35.1%,86.9%,79.6%,52.3%,88.2%,39.4%,55.4%,84.5%,96.5%,53.9%,69.9%,79%,92.3%,68%,53.1%,87%,76%
CCc1cccc2c3c(sc12)C(c1ccc(Cl)cc1)C(C#N)=C(/N=C/c1ccc(Cl)cc1)O3 (stereo unspecified),13.9%,8.79% (active),28.1%,32.9%,79.1%,55.4%,28.1%,-14.2% (active),8.08% (active),5.33% (active),25.7%,51.7%,-58.4% (active),29.3%,15.8%,22.2%,7.72% (active),13.2%
